From PubChem BioAssay AID624167 (Sanford-Burnham Center for Chemical Genomics, 2012)

Test: Peg3 promoter luciferase inhibitors, potency, dose response, cell-based, HeLa, CREF/GAPDH counter-screen panel (AID 624167)
Settings: CREF/GAPDH counter-screens; run 2, dose range 1, at 100 µM (top of the series)

| SMILES | inhibition [%] |
| --- | --- |
| C/C(=N\NC(=O)c1c(C)nc2ccccn12)c1ccc(O)cc1O | 7.76 |
| COc1cccc(OC)c1C(=O)Nc1cc(C)nn1-c1nc2ccccc2[nH]1 | 54.4 |
| COc1cc(Nc2c3ccccc3nc3ccccc23)cc(OC)c1OC | 100 |
| COc1ccc(N(C(=O)CCl)C(C(=O)NC2CCCCC2)c2cccnc2)cc1 (stereo not drawn) | 82.8 |
| CN=c1sc2c(n1C)C(=O)c1ccccc1C2=O | 87.2 |
| CCc1ccc(/C=C2\SC(=S)N(CCCC(=O)Nc3ccccn3)C2=O)cc1 | 25.6 |
| COc1ccc(C(NC(C)=O)c2ccc3cccnc3c2O)c(OC)c1 (stereo not drawn) | 0.125 |
| CCCC(=O)NC(c1ccc(Cl)cc1)c1ccc2cccnc2c1O (stereo not drawn) | 70.1 |
| C(=N\Nc1ccc2ccccc2n1)/c1ccc2c(c1)OCCO2 | 92 |
| CC(C)(C)c1ccc(Cn2c(=O)cnc3ccccc32)cc1 | 96.6 |
| CC(=O)c1cccc(-c2ccnc3c2CC(C(=O)Nc2cccc(NS(C)(=O)=O)c2)O3)c1 (stereo not drawn) | 52 |
| Cc1cccc(OCC(=O)NCC(=O)N/N=C/c2cc(Br)cc(Br)c2O)c1 | 74.4 |
| O=C(N/N=C\c1c(O)ccc2ccccc12)c1cncc(Br)c1 | 72.8 |
| CCCC(=O)NC(c1ccc(N(C)C)cc1)c1ccc2cccnc2c1O (stereo not drawn) | 27.1 |
| O=C(O)c1ccc(CN2C(=O)c3cccc4c([N+](=O)[O-])ccc(c34)C2=O)cc1 | 100 |
| Oc1[nH]c2ccc(Br)cc2c1N=NC(=S)N1CCOCC1 | 63.5 |
| CC(/C=C/c1ccccc1)=N/NC(=O)c1cc([N+](=O)[O-])cc([N+](=O)[O-])c1 | 12.6 |

| SMILES | inhibition [%] |
| --- | --- |
| CCC(=O)NC(c1ccc(C)cc1)c1ccc2cccnc2c1O (stereo not drawn) | 53.6 |
| OCCCNc1nccc(-c2cc(Nc3cccc(Cl)c3)ncn2)n1 | 51.4 |
| COC(=O)C1C=CC(OC2OC(COC(C)=O)C(OC(C)=O)C(OC(C)=O)C2OC(C)=O)n2c(=O)n(-c3ccccc3)c(=O)n21 (stereo not drawn) | 84.2 |
| O=C(CCn1cnc(-c2ccccc2)c1-c1ccccc1)N/N=C/c1ccccc1O | 55.9 |
| O=C(Nc1ccccc1C(=O)Nc1nnc(C(F)(F)F)s1)c1ccccc1 | 60.9 |
| COc1cc(OC)c2cc(C(=O)N/N=C/c3ccccc3O)[nH]c2c1 | 73.3 |
| CN(C)c1ccc(C=c2c3ccccc3n3c2cc(-c2ccccc2)[n+]3C)cc1 | 100 |
| COc1cccc(/C=N/NC(=O)c2c(C)nc3ccc(Cl)cn23)c1O | -51.4 |
| CN1OC[C@@H]2CN(S(=O)(=O)c3cccc(C(F)(F)F)c3)[C@H](c3ccc(-c4cc5ccccc5o4)cc3)C[C@@H]21 | 70.9 |
| CCCCCCN1C=C/C(=C\C=C(C#N)C#N)c2ccccc21 | 22.9 |
| O=C(N/N=C/c1sc(N2CCOCC2)nc1-c1ccccc1)c1cccc(S(=O)(=O)N2CCCC2)c1 | 42.2 |
| CC(C)CCCCCCCCCCCCC(=O)NCC(=O)NC1C(O)C(O)C(Nc2ncnc3nc[nH]c23)OC1C(O)CO (stereo not drawn) | 98.2 |
| COc1cccc2c1C(=O)c1c(O)c3c(c(O)c1C2=O)CC(O)(C(C)=NNC(=O)c1ccc(Cl)c(Cl)c1)CC3OC1CC(N)C(O)C(C)O1 (stereo not drawn) | 99.4 |
| O=C(O)c1ccc(N/N=C/c2ccc(OC(=O)c3cccc(Cl)c3)cc2)cc1 | 97.2 |
| CN1CCC2(CC1)N=C(c1ccc(F)cc1)C(=S)N2C(=O)c1ccc(C(C)(C)C)cc1 | 97.8 |
| Cc1cc(NC(c2ccc(Cl)cc2)c2ccc3cccnc3c2O)no1 (stereo not drawn) | 55.8 |
